Hits are enriched below; roughly 11% of the tested compounds scored in any of these assays.
IMPase Li cell: membrane-permeable IMPase blocker, potentiated with lithium; CHO-M1 cells, IP1 TR-FRET (IP-One), carbachol + lithium; Potency, µM (doses to about 59.4 µM), for inactives: at the top dose activity, negative = IMPase inhibition, actives largely listed as inhibitors; 0.35% of 210,000 active; AID 1457; active means well fitted inhibition curve with a large enough effect; inconclusive means small, poorly fitted or top-dose-only effect; inactive means no such curve, though single readings can be large or run the other way;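 further: IP1 builds up when IMPase is blocked and the TR-FRET signal falls; potency means the concentration at half of the fitted maximal effect; plate controls were basal vehicle for no effect and high inhibitor control for full effect; nearly all actives have a fitted effect of over 50% in size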
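CHO cells stably expressing M1 receptor (2000/well) were cultured 16–30 h, then exposed to compounds with a small lithium addition for 30 min at 37C. IP1 was measured by TR-FRET competition; AC50 from Hill fits.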
IMPase cell inh: cell-permeable inhibitors of inositol monophosphatase (IMPase) | P97697 | CHO-M1 cells, IP1 accumulation, HTRF TR-FRET ratio | inhibition (IP1 accumulation), % at 46.1 µM | 120,000 tested, under 10 active; active means well fitted curve in the direction sought with a large enough effect in the signal ratio, not every such curve was filed as active; inconclusive means small, poorly fitted or top-dose-only effect, or a change in a side signal; inactive means no such curve, though single readings can be large or run the other way; the % refers to the signal ratio;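 further: cells stimulated with carbachol in lithium chloride buffer; plate controls were DMSO basal wells for no effect and reference inhibitor wells for full effect; higher means more IMPase inhibition seen as more IP1 and lower FRET ratio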
Target sequence (P97697 whole entry, looked up): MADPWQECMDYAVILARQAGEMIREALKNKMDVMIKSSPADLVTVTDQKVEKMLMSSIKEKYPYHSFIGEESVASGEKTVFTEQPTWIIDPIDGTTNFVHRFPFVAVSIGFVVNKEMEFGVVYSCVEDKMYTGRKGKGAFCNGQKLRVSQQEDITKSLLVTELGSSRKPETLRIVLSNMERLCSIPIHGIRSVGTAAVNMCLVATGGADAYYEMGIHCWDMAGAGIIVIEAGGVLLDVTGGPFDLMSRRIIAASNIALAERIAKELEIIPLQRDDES
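Seeded CHO-M1 cells were dosed with compound at up to 46 uM, stimulated with carbachol for 30 min, then lysed in IP-One detection reagents. Higher IP1 lowers the TR-FRET signal.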
ALDH1A1 block: ALDH1A1 (human) enzyme inhibition | Purified ALDH1A1, NADH fluorescence, propionaldehyde substrate | Potency, µM (series often up to 75.3 µM), for inactives: at the highest dose activity, negative = inhibition, most hits filed as inhibitors | P00352 | AID 1030 | 7.3% of 220,000 active;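 further: potency means the concentration at half of the fitted maximal effect; plate controls were no enzyme wells and a reference inhibitor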
HPGD block: blocks human HPGD enzyme activity. purified HPGD, NADH fluorescence kinetic, PGE2 substrate. Potency, µM, inactives show at the top dose activity change, negative = inhibition, usual class: inhibitors. 4.3% of 150,000 active. AID 894; further: potency means the concentration at half of the fitted maximal effect
Target sequence (P15428 whole entry, looked up): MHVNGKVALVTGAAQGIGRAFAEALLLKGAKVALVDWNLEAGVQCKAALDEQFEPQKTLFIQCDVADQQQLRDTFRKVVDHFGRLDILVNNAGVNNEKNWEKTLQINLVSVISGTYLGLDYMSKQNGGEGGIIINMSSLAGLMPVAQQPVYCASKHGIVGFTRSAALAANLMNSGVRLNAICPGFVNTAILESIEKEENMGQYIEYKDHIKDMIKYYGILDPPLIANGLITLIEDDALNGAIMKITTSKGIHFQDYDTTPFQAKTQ
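NADH formation kinetics: reaction with 30 uM PGE2 and 1 mM NAD+ (final), 20 nM enzyme, Tris-HCl pH 8 with Tween 20, after 15 min compound preincubation at room temperature. Fluorescence change, last versus first of five reads.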
PNC inhibitor: blocks assembly of the perinucleolar compartment | activity change (PNC), negative = inhibition, % at 10 µM | PC3M PTB-GFP, PNC prevalence imaging, 16 h; active compounds read low | 3.1% of 140,000 active;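 active means readout at or below -70, meaning at least 70% loss of cells showing the perinucleolar compartment, a nuclear body marking cancer cells; inconclusive means readout between -30 and a set limit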;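 further: plate controls were DMSO wells for no effect and camptothecin positive control wells for full effect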
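Read-out is percentage of cells bearing a perinucleolar compartment, from automated 20x imaging of fixed, Hoechst-stained PC3M PTB-GFP cells. Cells were seeded 4 h, then exposed 16 h to compound (23 nl of library stock) in duplicate plates.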
An asterisk follows results filed as active; ? = inconclusive; nt = no result shown; [ ] = dose if it differs, or a comment. Unless noted, the call rests on the fitted dose curve; in most records, active means well fitted inhibition curve with a large enough effect (not every such curve was filed as active); inconclusive means small, poorly fitted or top-dose-only effect, or another doubt; inactive means no such curve, though single readings can be large or run the other way. Unless noted, on the % scale 0 is the no-effect control and ±100 the full control effect.

SMILES	IMPase Li cell	IMPase cell inh	ALDH1A1 block	HPGD block	PNC inhibitor
CC(=O)n1cc([C@H]2C=C(C(=O)N3CCN(Cc4ccccc4)CC3)O[C@@H](OCc3ccc(CO)cc3)C2)c2ccccc21	0%	nt	?	nt	nt
O=C(CCS(=O)(=O)c1cccc2nonc12)N1CC(=O)N(CCc2ccccc2)C(=O)C1	40%[38.3 µM]	?	28µM*	1%	24
Cc1cccc(NC(=O)CCC(=O)N/N=C/c2ccco2)c1	5%	nt	9%	-13%	31
O=C(/C=C/c1ccc(Cl)cc1)NCc1ccco1	6%	nt	1%	-21%	-10
Cc1[nH]c2ccccc2c1NC(=O)CN1CCN(Cc2ccc3c(c2)OCO3)CC1	10%[38.3 µM]	-12	0%	-3%	16
O=C(CCN1C(=O)COc2ccccc21)NCCC1=CCCCC1	14%[38.3 µM]	3	32µM*	-13%	?
COc1ccc(-c2cc(C(=O)N3CCc4ccccc4C3)no2)cc1	1%	nt	-6%	nt	nt
COc1ccccc1N1CCN(C(c2cc3ccc(C)cc3[nH]c2=O)c2nnnn2C2CCCC2)CC1 (configuration not stated)	-3%[38.3 µM]	-1	25µM*	-15%	?
COc1cc(/C=C/C(=O)N2CCCc3ccccc32)cc(OC)c1OC	7%	nt	14µM*	-10%	15
O=C(NCC1CCCO1)c1ccc2c(c1)C(=O)N(C1CCCCC1)C2=O (configuration not stated)	6%[38.3 µM]	-4	8.9µM*	-11%	48
Cc1cc(C)nc(-n2nc(C)cc2NC(=O)CN2CCCC(C)C2)n1 (configuration not stated)	12%[38.3 µM]	9	?	-6%	27
CCCCn1c(Cc2ccccc2)n[nH]c1=S	34%	3	14µM*	?	44
O=C(NCc1cccc(Cl)c1)c1cccnc1	13%[38.3 µM]	14	3%	-15%	3
O=[N+]([O-])c1cc(F)c(N2CCOCC2)cc1N1CCCCC1	3%[38.3 µM]	1	14µM*	-4%	38
CN(C)c1ccc(C(=S)N2CCOCC2)cc1	7%[38.3 µM]	10	?	-16%	-19
CCCn1c(O)c(C=Nc2ccccc2)sc1=S	13%	nt	14µM*	nt	nt
N#Cc1c(NC(=O)/C=C/c2ccco2)sc2c1CCCC2	-3%	-8	32µM*	?	-112*
Cc1ccc(C)c(N2CCN(c3c(CN4CCCC4)c(=O)oc4ccccc34)CC2)c1	nt	8	nt	nt	nt
CCCCN(CCCC)CC(O)COc1ccccc1C(=O)Nc1ccccc1 (configuration not stated)	12%	nt	-3%	nt	nt
COc1ccccc1/C=C/C=N/n1c(-c2ccncc2)n[nH]c1=S	14%	nt	4%	14µM*	?
CC(C)C(=O)N[C@H]1CCCN1C(=O)/C=C\c1ccccc1	nt	nt	-1%[13.5 µM]	nt	nt
C/C(=N\S(=O)(=O)c1ccc(C)cc1)NC(=S)Nc1ccc(C)cc1	0%	nt	?	nt	nt
O=C(O)c1cccc(COc2ccccc2Cl)c1	28%[38.3 µM]	-11	1%	?	-17
CC(C)c1ccc(NC(=S)Nc2ccc3cn[nH]c3c2)cc1	18%	nt	19µM*	nt	nt
CCCNC(=S)NCCN1CCCCC1	9%	3	35µM*	5%	20
SMILES	IMPase Li cell	IMPase cell inh	ALDH1A1 block	HPGD block	PNC inhibitor
COCCNc1ccnc(-c2ccccc2C(F)(F)F)n1	-8%	nt	12%	nt	nt
CCCCOC(=O)c1ccc(NC(=S)NC(=O)c2c(Br)c(C)nn2C)cc1	11%	nt	4µM*	-27%	-19
N#CC1=C(SCC(=O)Nc2ccc(C(=O)O)cc2)NC(=O)CC1c1ccco1 (configuration not stated)	nt	nt	13µM*	nt	nt
COc1ccc(C2NC(=O)NC(C)=C2C(=O)Nc2cccc(C)c2C)cc1 (configuration not stated)	11%[38.3 µM]	-7	2.8µM*	4%	-17
Cc1ccccc1-n1ccnc1SCC(=O)NCc1ccco1	-2%	nt	-10%	nt	nt
COc1ccc(C2C=C(C34CC5CC(CC(C5)C3)C4)NC(=S)N2)cc1 (configuration not stated)	1%	nt	4µM*	0%	0
c1cncc(Nc2nc(-c3cccs3)cs2)c1	13%[38.3 µM]	8	7.9µM*	?	?
C[C@@H](CCc1ccc(O)cc1)NCCc1ccc(O)c(O)c1	9%	0	-4%	1%	nt
COCCCN(C(=S)NC(=O)C12CC3CC(CC(C3)C1)C2)c1c(N)n(Cc2ccccc2)c(=O)[nH]c1=O	9%	nt	-8%	nt	nt
Cc1c(C(=O)NN)nc2ccccn12	-3%	5	4.5µM*	-12%	-11
CCOC1=C/C(=C/c2c(N)n3nc(S(=O)(=O)CC)sc3nc2=O)C=CC1=O	6%	nt	?	nt	nt
Cc1ccc(-n2c(C)cc(=O)cc2C)c(C)c1	64%	-16	7%	-6%	10
CN(Cc1cnn(C)c1)C(=O)c1sc2cccc(Cl)c2c1Cl	-15%[38.3 µM]	-12	?	28µM*	10
Cc1nc(SCC(=O)NCc2ccccc2)c2oc3ccccc3c2n1	?	0	2%	-1%	11
O=C(NC(=S)Nc1ccc(N2CCCCC2)cc1)c1ccc2c(c1)OCCO2	3%	nt	10µM*	28µM*	19
COCC(=O)Nc1ccc2c(c1)OCO2	-2%	nt	-2%	nt	nt
Cc1ccccc1C(=O)NC1CCN(Cc2nnnn2Cc2ccc(F)cc2)CC1	nt	4	?	nt	?
O=C1C[C@@H](O)[C@@H](O)[C@H]2[C@@H]3C(=O)N(c4cccc(Oc5ccccc5)c4)C(=O)[C@@H]3CC[C@H]12	nt	nt	12%[13.5 µM]	nt	nt
O=C(CCl)Nc1ccc(Oc2cnc3ccccc3n2)cc1	9%[38.3 µM]	4	0.11µM*	-16%	7
CCOC(=O)C1Cn2c(nc3c(c2=O)C(C)(C)Cc2ccccc2-3)S1 (configuration not stated)	-12%[38.3 µM]	8	?	?	-22
NNC(=O)c1nnn(-c2nonc2N)c1CN1CCc2ccccc2C1	-4%	nt	4µM*	nt	nt
COC(=O)c1cc(Br)c(=O)n(-c2ccccn2)c1	-11%[38.3 µM]	-22	-1%	-8%	-4
CC(/C=C\C=C\c1ccccc1)=N\NC(=O)c1cncc(Br)c1	4%	nt	22µM*	nt	nt
O=C(CCN1CCCC1Cc1ccccc1)c1ccc2c(c1)OCCO2 (configuration not stated)	9%[38.3 µM]	4	0.035µM*	-20%	30
Cc1ccccc1-n1c(=O)c2c3c(sc2n2cnnc12)CCCC3	nt	4	nt	nt	nt
Cc1cc(C)n2nc(CC(=O)NCc3ccc(F)cc3)nc2n1	2%	4	7%	-8%	48
CN(C/C=C\c1ccccc1)Cc1cccc2ccccc12	0%	4[20.6 µM]	8%[20.9 µM]	0%	nt
CN1CCN(c2ccccc2NC(=O)c2ccc(N3CCCCC3)c([N+](=O)[O-])c2)CC1	19%	nt	22µM*	nt	nt
